Source: PubChem BioAssay (EPA / NIEHS)
Where “and” joins values, the source holds several entries; their conditions need not be identical. Identical values can stand only once. Where a structure was tested more than once in an assay, its records may differ in their call. Calls of active or inactive are those of the source. The calls were made as follows: active = hit-call score of the fitted dose curve at least 0.9, where 1 is the maximum; inactive = score below 0.9.

How the values were obtained:
[1] = ATG_GRE_CIS: Attagene CIS-FACTORIAL HepG2 Assay for human Glucocorticoid Response Elements (GRE) (AID 2282947); conditions: HepG2 GRE cis-reporter, Attagene multiplex mRNA; actives raise or lower the signal
Outline: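 HepG2, transient cis-reporter transfection, 24 h. Reporter mRNA: RT-PCR then CE, fluorescence. Fit both directions vs DMSO.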

[2] = ATG_ISRE_CIS: Attagene CIS-FACTORIAL HepG2 Assay for human Interferon Regulatory Factor 1 (IRF1) binding to an Interferon-Stimulated Response Element (ISRE) (AID 2282948); conditions: HepG2 ISRE cis-reporter (Attagene), mRNA transcription readout; actives raise or lower the signal
Outline: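 Signal reflects induction or loss of ISRE-linked reporter mRNA in transiently transfected HepG2 cells after a 24 h treatment, detected by fluorescent RT-PCR fragments on capillary electrophoresis and normalised to DMSO.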

[3] = ATG_M_32_CIS: Attagene CIS-FACTORIAL HepG2 Assay for M32 Transcription Factor (Internal Marker) (AID 2282949); conditions: HepG2 Attagene cis-factorial M32 reporter, mRNA; actives raise or lower the signal;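 also: background control marker of the multiplexed CIS panel rather than a real target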
Outline: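 Using DMSO as baseline, bidirectional curve fits were applied to reporter mRNA signals. These came from transiently transfected HepG2 cells exposed for 24 h, with RNA analysed by RT-PCR, FAM primer extension, HpaI digestion and CE.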

[4] = ATG_M_06_CIS: Attagene CIS-FACTORIAL HepG2 Assay for M06 Transcription Factor (Internal Marker) (AID 2282950); conditions: HepG2 Attagene CIS-FACTORIAL M06 internal marker reporter; actives raise or lower the signal
Outline: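 Steps: transfect HepG2 with multiplexed cis-element reporter constructs; dose chemical 24 h; extract RNA with DNase treatment; reverse-transcribe, PCR-amplify, 6-FAM label, HpaI digest; separate fragments by capillary electrophoresis. Activity fitted both directions versus DMSO.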

[5] = molecular target: Hypoxia-inducible factor 1-alpha (Homo sapiens) (UniProt Q16665); test: ATG_HIF1a_CIS: Attagene CIS-FACTORIAL HepG2 Assay for human Hypoxia Inducible Factor 1 (HIF1A) (AID 2282951); conditions: HepG2 Attagene cis-factorial HIF1a reporter transcription; actives raise or lower the signal
Outline: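 HepG2 cells transiently transfected with multiplexed cis-promoter reporter units; reporter mRNA read 24 h after dosing by RT-PCR, 6-FAM primer-extension labelling, HpaI digestion and capillary electrophoresis. Bidirectional fit versus DMSO baseline.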

[6] = molecular target: Hepatocyte nuclear factor 6 (Homo sapiens) (UniProt Q9UBC0); test: ATG_HNF6_CIS: Attagene CIS-FACTORIAL HepG2 Assay for human Hepatocyte Nuclear Factor 6 (HNF6) (AID 2282952); conditions: HepG2 Attagene cis-factorial HNF6 reporter transcription; actives raise or lower the signal
Outline: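 Readout: fluorescent reporter-transcript fragments resolved by capillary electrophoresis after RT-PCR, reflecting endogenous factor activity in transfected HepG2. Exposure 24 h. Gain or loss of signal fitted bidirectionally against DMSO.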

[7] = molecular target: Heat shock factor protein 1 (Homo sapiens) (UniProt Q00613); test: ATG_HSE_CIS: Attagene CIS-FACTORIAL HepG2 Assay for human Heat Shock Transcription Factor 1 (HSE) (AID 2282953); conditions: HepG2 HSE cis-reporter, Attagene RNA transcription; actives raise or lower the signal
Outline: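 Cells were transfected with cis-element-driven reporter constructs, dosed for 24 h, then total RNA was reverse-transcribed and reporter cDNA amplified, FAM-labelled and digested with HpaI. Fragments were resolved by capillary electrophoresis; gain or loss was fitted against DMSO.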

[8] = ATG_MRE_CIS: Attagene CIS-FACTORIAL HepG2 Assay for human Metal Responsive Element (MRE) (AID 2282954); conditions: HepG2 MRE cis-reporter transcription, Attagene multiplex; actives raise or lower the signal
Outline: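 Readout: capillary electrophoresis of 6-FAM-labelled, HpaI-digested RT-PCR reporter products. System: HepG2 cells carrying transient multiplexed cis reporters, dosed 24 h. Analysis: bidirectional fit, DMSO baseline.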

[9] = ATG_PBREM_CIS: Attagene CIS-FACTORIAL HepG2 Assay for human Phenobarbital-responsive Enhancer Module (PBREM) (AID 2282955); conditions: HepG2 PBREM cis-reporter, Attagene multiplexed transcription; actives raise or lower the signal
Outline: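 HepG2 cells transiently transfected with multiple cis-regulated reporter transcription units; endogenous factor activity at the PBREM element measured as reporter mRNA 24 h after dosing, via RT-PCR and capillary electrophoresis of fluorescent fragments; bidirectional fitting versus DMSO.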

[10] = molecular target: Paired box protein Pax-6 (Homo sapiens) (UniProt P26367); test: ATG_Pax6_CIS: Attagene CIS-FACTORIAL HepG2 Assay for human Paired Box 6 (PAX6) (AID 2282956); conditions: HepG2 CIS-FACTORIAL PAX6 reporter transcription, RNA readout; actives raise or lower the signal
Outline: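 Values derive from bidirectional curve fitting of reporter mRNA signal relative to DMSO. HepG2 cells bearing transfected cis-regulated MRTUs were exposed for 24 h; transcripts were read by RT-PCR and capillary electrophoresis.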

Measured: AC50

Chain of Hepatocyte nuclear factor 6 (Homo sapiens) (Q9UBC0 whole entry, looked up, the tested form may be a part): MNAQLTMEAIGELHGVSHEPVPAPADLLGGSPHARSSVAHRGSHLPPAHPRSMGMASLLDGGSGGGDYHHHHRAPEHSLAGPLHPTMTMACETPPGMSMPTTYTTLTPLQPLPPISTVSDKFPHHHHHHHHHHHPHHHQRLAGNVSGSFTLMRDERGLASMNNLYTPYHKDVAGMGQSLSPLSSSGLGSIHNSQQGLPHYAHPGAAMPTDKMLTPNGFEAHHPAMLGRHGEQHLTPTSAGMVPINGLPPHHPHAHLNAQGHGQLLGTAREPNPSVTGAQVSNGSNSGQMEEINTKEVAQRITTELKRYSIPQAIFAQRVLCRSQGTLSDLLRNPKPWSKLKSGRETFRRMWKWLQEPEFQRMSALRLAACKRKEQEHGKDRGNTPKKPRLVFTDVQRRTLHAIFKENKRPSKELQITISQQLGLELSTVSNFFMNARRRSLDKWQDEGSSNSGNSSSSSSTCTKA
Chain of Paired box protein Pax-6 (Homo sapiens) (P26367 whole entry, looked up): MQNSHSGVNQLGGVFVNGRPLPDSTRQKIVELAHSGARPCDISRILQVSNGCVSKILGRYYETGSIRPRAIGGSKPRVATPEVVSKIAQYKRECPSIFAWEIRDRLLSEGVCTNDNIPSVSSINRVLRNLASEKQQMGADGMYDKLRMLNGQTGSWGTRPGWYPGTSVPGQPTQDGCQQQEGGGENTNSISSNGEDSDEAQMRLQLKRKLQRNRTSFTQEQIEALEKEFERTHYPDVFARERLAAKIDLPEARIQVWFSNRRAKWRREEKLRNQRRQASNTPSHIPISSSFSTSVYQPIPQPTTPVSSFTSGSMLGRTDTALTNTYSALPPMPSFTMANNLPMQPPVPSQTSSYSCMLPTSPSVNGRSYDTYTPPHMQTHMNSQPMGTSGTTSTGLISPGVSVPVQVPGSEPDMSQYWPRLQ
Chain of Heat shock factor protein 1 (Homo sapiens) (Q00613 whole entry, looked up, the tested form may be a part): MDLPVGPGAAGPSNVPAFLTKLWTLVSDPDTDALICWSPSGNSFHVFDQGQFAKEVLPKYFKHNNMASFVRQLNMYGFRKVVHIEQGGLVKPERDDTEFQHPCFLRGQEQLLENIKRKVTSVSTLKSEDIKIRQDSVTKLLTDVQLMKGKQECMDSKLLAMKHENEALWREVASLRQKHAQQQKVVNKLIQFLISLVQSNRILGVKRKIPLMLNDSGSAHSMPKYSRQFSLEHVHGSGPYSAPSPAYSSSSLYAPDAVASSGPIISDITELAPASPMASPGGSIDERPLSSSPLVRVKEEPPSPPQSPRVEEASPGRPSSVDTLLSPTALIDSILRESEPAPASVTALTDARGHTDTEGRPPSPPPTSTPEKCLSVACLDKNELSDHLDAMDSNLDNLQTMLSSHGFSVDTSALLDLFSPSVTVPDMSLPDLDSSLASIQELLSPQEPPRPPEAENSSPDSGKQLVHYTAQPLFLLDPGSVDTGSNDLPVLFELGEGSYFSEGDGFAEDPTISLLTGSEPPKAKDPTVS
Chain of Hypoxia-inducible factor 1-alpha (Homo sapiens) (Q16665 whole entry, looked up): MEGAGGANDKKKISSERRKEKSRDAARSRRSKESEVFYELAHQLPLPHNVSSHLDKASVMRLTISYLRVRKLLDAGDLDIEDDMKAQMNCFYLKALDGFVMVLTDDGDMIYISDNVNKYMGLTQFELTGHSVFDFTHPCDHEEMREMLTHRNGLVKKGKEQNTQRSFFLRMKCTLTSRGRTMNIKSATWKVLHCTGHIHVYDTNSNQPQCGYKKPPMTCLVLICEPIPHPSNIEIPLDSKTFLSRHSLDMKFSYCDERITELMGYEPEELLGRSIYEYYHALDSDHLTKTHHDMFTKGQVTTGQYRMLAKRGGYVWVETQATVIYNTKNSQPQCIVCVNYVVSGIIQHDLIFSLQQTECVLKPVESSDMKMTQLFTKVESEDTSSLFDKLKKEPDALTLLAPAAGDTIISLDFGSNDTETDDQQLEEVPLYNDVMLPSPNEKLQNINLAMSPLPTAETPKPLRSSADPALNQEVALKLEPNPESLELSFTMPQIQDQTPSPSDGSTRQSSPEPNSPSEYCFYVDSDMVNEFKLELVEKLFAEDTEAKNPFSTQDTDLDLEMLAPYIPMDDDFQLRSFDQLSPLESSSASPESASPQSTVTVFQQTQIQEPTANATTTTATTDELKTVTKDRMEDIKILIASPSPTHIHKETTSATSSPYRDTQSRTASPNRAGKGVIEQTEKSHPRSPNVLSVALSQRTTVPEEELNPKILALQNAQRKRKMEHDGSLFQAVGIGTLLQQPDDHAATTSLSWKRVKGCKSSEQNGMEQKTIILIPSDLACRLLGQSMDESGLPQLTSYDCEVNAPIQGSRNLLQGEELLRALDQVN

CC1(C)C(=O)NC(=O)N1CO
inactive: all assays above

CSc1ccc(Oc2ccc(S(N)(=O)=O)cc2CN(C)C)cc1C
inactive: all assays above

O=C1CCCCC1
inactive: all assays above

CCCCC(CC)COP(=O)(OCC(CC)CCCC)OCC(CC)CCCC (stereo not given)
inactive: all assays above

Nc1nc(Cl)nc2c1ncn2[C@H]1C[C@H](O)[C@@H](CO)O1
not listed: [5]
inactive: all other assays above

CC(COCC(C)OC(=O)c1ccccc1)OC(=O)c1ccccc1 (stereo not given)
inactive: all assays above

CCCCCCCCCCCCCCCCO
inactive: all assays above

Cc1ccc(-c2cc(C(F)(F)F)nn2-c2ccc(S(N)(=O)=O)cc2)cc1
active: [8] 6.28 µM
not listed: [9]
inactive: all other assays above

CO[C@@H]1COCC[C@@H]1N[C@@H]1CC[C@@](C(=O)N2CCc3ncc(C(F)(F)F)cc3C2)(C(C)C)C1
inactive: all assays above

CC(C)(O)c1ccc(CNC(=O)c2cccnc2Oc2ccc(F)cc2)cc1
inactive: all assays above

NCCOCCOCCN
inactive: all assays above

C=CCCCCCCCCCCCC
inactive: all assays above

CCCC(=O)O
not listed: [1]
inactive: all other assays above

O=C(Oc1ccccc1)c1cccc(C(=O)Oc2ccccc2)c1
not listed: [1]
inactive: all other assays above

O=C(N[C@@H](c1ccccc1)[C@@H]1CCCCN1)c1cccc(C(F)(F)F)c1Cl
active: [5] 16.6 µM | [6] 62.1 µM | [7] 52.4 µM | [8] 38 µM | [10] 33 µM
inactive: [1] | [2] | [3] | [4] | [9]

C=CCc1ccc(OC)c(OC)c1
active: [5] 0.0538 µM
not listed: [9]
inactive: all other assays above

CN(C)CCCN(C)CCCN(C)C
not listed: [9]
inactive: all other assays above

COC(=O)[C@H]1[C@H]2C[C@@H]3c4[nH]c5cc(OC)ccc5c4CCN3C[C@H]2C[C@@H](OC(=O)c2cc(OC)c(OC)c(OC)c2)[C@@H]1OC
active: [8] 3.49 µM | [10] 8.41 µM
not listed: [5] | [9]
inactive: all other assays above

COc1ccc(C(=O)Nc2nc3ccccc3c(NCc3ccccc3)c2C#N)cc1
active: [5] 26.5 µM
inactive: all other assays above

CCOCCOCCO
not listed: [9]
inactive: all other assays above

CC(=O)O[C@]1(C(C)=O)CC[C@H]2[C@@H]3C=C(Cl)C4=CC(=O)[C@@H]5C[C@@H]5[C@]4(C)[C@H]3CC[C@@]21C
inactive: [2] | [3] | [4] | [6] | [7] | [8] | [10]
active: [2] 77.5 µM | [6] 165 µM and 57.2 µM | [7] 83.8 µM [middle of 4 runs] | [8] 100 µM [middle of 4 runs] | [10] 27.3 µM and 66.1 µM and 100 µM

CC(=O)S[C@H](C(=O)N[C@H]1Cc2ccccc2[C@H]2CCC[C@@H](C(=O)O)N2C1=O)C(C)C
inactive: all assays above

OCC(CO)n1cnc(-c2ccc(F)cc2)c1-c1ccnc(Oc2ccccc2)n1
inactive: all assays above

CC(=O)[C@@]1(O)CC[C@H]2[C@@H]3CCC4=CC(=O)CC[C@]4(C)[C@H]3CC[C@@]21C
not listed: [5] | [9]
inactive: all other assays above

CC(C)c1cccc(C(C)C)c1
not listed: [9]
inactive: all other assays above

CCN(CC)CCOc1ccc(C(=C(Cl)c2ccccc2)c2ccccc2)cc1
inactive: [1] | [2] | [3] | [4] | [5] | [6] | [7] | [8] | [9] | [10]
active: [5] 9.35 µM | [6] 11.4 µM | [7] 14.3 µM | [8] 13.8 µM | [10] 10.4 µM

Cn1cnc2c1c(=O)[nH]c(=O)n2C
not listed: [5]
inactive: all other assays above

CC1=C(C)S(=O)(=O)CCS1(=O)=O
inactive: all assays above

CN(C)C(=O)NC1(c2ccccc2)CCN(CCC[C@]2(c3ccc(Cl)c(Cl)c3)CCCN(C(=O)c3ccccc3)C2)CC1
active: [8] 4.19 µM | [10] 4.94 µM
inactive: all other assays above

CC(C)(C)c1ccccc1
not listed: [1]
inactive: all other assays above

O=C1c2c(O)cccc2Cc2cccc(O)c21
active: [5] 26.6 µM
not listed: [1]
inactive: all other assays above

O=[Si]=O
not listed: [1] | [9]
inactive: all other assays above

NC(=Nc1ccccc1)Nc1ccccc1
active: [2] 5.79 µM | [8] 28 µM | [10] 34.6 µM
not listed: [1] | [9]
inactive: all other assays above

S=c1[nH]c2ccccc2s1
active: [2] 41.8 µM
not listed: [1]
inactive: all other assays above

O=C1O[C@H]([C@H](O)CO)C(O)=C1O
not listed: [1]
inactive: all other assays above

O=C(O)c1[nH]n(-c2ccc(S(=O)(=O)O)cc2)c(=O)c1N=Nc1ccc(S(=O)(=O)O)cc1
not listed: [1]
inactive: all other assays above

O=Cc1ccccc1C=O
active: [5] 26.2 µM
not listed: [1] | [9]
inactive: all other assays above

C#CC(O)C(CC)CCCC (stereo not given)
active: [3] 157 µM | [6] 144 µM
not listed: [1]
inactive: all other assays above

CCCCC(CC)COC(=O)CCCCCCCC(=O)OCC(CC)CCCC (stereo not given)
active: [5] 61.9 µM
not listed: [1]
inactive: all other assays above

CCCCCCC(C=O)=Cc1ccccc1
active: [7] 157 µM and 93.3 µM | [8] 137 µM and 89.2 µM
not listed: [1]
inactive: all other assays above
